According to PubChem BioAssay (NCI):
The panel holds about 83,000 compounds, 20% with a hit somewhere; the sample as a whole holds those more often.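 For each line, cells grew in 96-well plates with the test compound present at a single concentration for 48 hours.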 Values without a mark were called inactive. The source made the active and inactive calls. How the source made its calls: active means growth percent below 10; inactive means the rest.

tested on: U251 CNS; assay: NCI-60 one-dose screen, 48 h (100 = growth as untreated, 0 = no growth, -100 = all killed); conditions: 10 µM unless noted

Row | Compound | growth
1 | Cc1cc(Cl)nc(N2CCN(CCNc3ccnc4cc(Cl)ccc34)CC2)n1 | 55.3%
2 | Cc1ccc(C)c2c1sc1nc(N3CCOCC3)c(C#N)c(=O)n12 | 58.9%
3 | COc1ccc2c(c1)CC[C@@H]1[C@@H]2CC[C@]2(C)c3c(cc(C#N)c4c3sc3ccccc34)C[C@@H]12 | 104%
4 | C=C1C(=O)O[C@H]2[C@H]1CC/C(COC(=O)NCc1ccc(Cn3c(=O)sn(-c4ccc(I)cc4)c3=O)cc1)=C\CC[C@@]1(C)O[C@@H]21 | 83.6%
5 | O=C(O)CC(C(=O)O)/C(=C\c1ccccc1)c1ccccc1 (configuration not stated) | 99.8%
6 | CCN(CC)CCOc1ccc(Nc2ncc3cc(-c4c(Cl)cccc4Cl)c(=O)n(CCOC)c3n2)cc1 | 0.141% (active)
7 | O=C(c1ccc(Br)cc1)C(Br)C(c1ccc(Cl)cc1)C(c1ccccc1)[N+](=O)[O-] (configuration not stated) | 96.9%
8 | CN1CCOCCN(C)Cc2ccc3ccc(cc3c2)CN(C)CCOCCN(C)Cc2ccc3ccc(cc3c2)C1 | 80.7%
9 | COc1ccc(CN2C(=O)OC(C)(COC(C)=O)C2=O)cc1 (configuration not stated) | 104%
10 | CN(C)c1ccc(/C=N\NC(=O)c2ccc3nc(-c4ccc(Cl)cc4)[nH]c3c2)cc1 | 1.62% (active)
11 | COCCn1cc(-c2csc(-c3c[nH]c4ccc(F)cc34)n2)c2cccnc21 | 32.5%
12 | C/C(Cc1ccc(Cl)cc1)=C(\c1ccc(OCCN2CCCCCC2)cc1)c1ccc(OC(=O)c2ccccc2)cc1 | 37.8%

tested on: PC-3 prostate; assay: as above; conditions: 10 µM unless noted

Row | Compound | growth
13 | COCCn1cc(-c2csc(-c3c[nH]c4ccccc34)n2)c2cccnc21 | 29.6%
14 | CCN(CC)c1ccc(-c2cc(-c3cc(OC)c(OC)c(OC)c3)nc(N3CCC(O)CC3)c2C#N)cc1 | 13.1%
15 | CN1C(=O)/C(=C/c2ccc(C(=O)Nc3ncc(Cc4cccc(C(F)(F)F)c4)s3)cc2)SC1=S | 53.5%
16 | Nc1ncnc2c1N=C(c1ccc(Cl)cc1)CC(c1cccc(Nc3ccnc4cc(Cl)ccc34)c1)N2 (configuration not stated) | 55.4%
17 | COCCn1cc(-c2nc(-c3cc4cccnc4n3C)cs2)c2ccccc21 | 27.5%
18 | COC(=O)[C@]1(C)CCC[C@]2(C)[C@H]3C[C@@H]4[C@H]5[C@@H]6CC/C(=N\OCC/C(N)=N/O)[C@H]5[C@@]3(CC[C@H]21)CC4(C(C)C)O6 | 47.5%
19 | Cc1cccc(-c2nc(C(C)C)sc2-c2ccnc(NCCCNS(=O)(=O)c3ccc(Cl)cc3)c2)c1 | 50%
20 | O=C(/C=C/C12c3ccccc3C(c3ccccc31)C1C(=O)NC(=O)C12)c1ccc(Cl)cc1Cl (configuration not stated) | 15.6%
21 | CC(C)(C)CC(C)(C)Nc1c(-c2c(O)c3ccccc3oc2=O)nc2sc3ccccc3n12 | 34.9%
22 | CN(C)CCC(CCN(C)C)(C(=O)O)c1ccccc1 | 92.7%
23 | Cn1c(=O)[nH]c(=O)c2nc3c(nc21)-c1ccccc1C3=O | 95.8%
24 | C=C(c1ccc(C(=O)O)c(F)c1)c1cc2c(cc1C)C(C)(C)CCC2(C)C | 72.5%
25 | C=C1C(=O)O[C@H]2[C@H]1CC/C(COC(=O)C(=O)c1c[nH]c3ccc(Cl)cc13)=C\CC[C@@]1(C)O[C@@H]21 | -74.4% (active)
26 | N#Cc1c(-c2ccc(Br)cc2)nc2c(N=Nc3ccc(S(N)(=O)=O)cc3)c(N)nn2c1N | 37.6%
27 | CCN(CC)CCN1C(=O)c2c(c3c4ccccc4[nH]c3c3ccc4ccccc4c23)C1=O | -74.6% (active)
28 | O=C(/C=C/c1ccccc1)N(C1CCCCC1)C1CCCCC1 | 60.2%
29 | CC1(C)CC[C@]2(CO)CC[C@]3(C)[C@](O)([C@H](O)C[C@@H]4[C@@]5(C)CCCNC(C)(C)[C@@H]5CC[C@]43C)[C@@H]2C1 | 75.9%
30 | Nc1nc(N(Cc2ccccc2)c2ccccc2)c2cn[nH]c2n1 | 74.8%
31 | CN1CC(c2ccc(Br)cc2)C(C(=O)c2ccc(Br)cc2)C12C(=O)Nc1ccccc12 (configuration not stated) | 43.5%
32 | Nc1nc(C(=O)N/N=C/c2ccc(F)cc2)nn1-c1ccc(S(N)(=O)=O)cc1 | 107%

Row | Compound | growth
33 | COc1ccc(-c2nc(SCC(=O)Nc3nc4ccc(C)cc4s3)[nH]c(=O)c2C#N)cc1OC | 93.2%
34 | CNC(=O)NCC1OC(n2cnc3c(NC(=O)Nc4ccccc4)ncnc32)C2OC(=O)CC12 (configuration not stated) | 99.8%
35 | COc1ccc(NC(=O)c2ccc(Nc3ncnc4c3cnn4-c3cccc(F)c3)cc2)cc1 | 96.3%
36 | CC(C)NS(=O)(=O)/N=C1\NC(=O)NC1=C(Cl)Cl | 94.5%
37 | Cc1ccc2cnc(N)c(C#Cc3cc(C(=O)Nc4ccc(CN5CCN(C)CC5)c(C(F)(F)F)c4)cnc3C)c2c1 | -86.9% (active)
38 | Cc1nn(-c2ccc([N+](=O)[O-])cc2)c2ncnc(N/N=C/c3ccccc3O)c12 | 27%
39 | CC(C)(C)OC(=O)CN1CCc2c(sc3ncnc(N4CCN(c5ccc(F)cc5)CC4)c23)C1 | 69.2%
40 | COC(=O)[C@@]1(C)CC[C@]2(C)CC[C@]3(C)C4=CC=C5C(=CC(=O)C(O)=C5C)[C@]4(C)[C@@H](O)C[C@@]3(C)[C@@H]2C1 | 29.1%
41 | Cc1cc(Cl)nc(N2CCN(CCNc3ccnc4cc(Cl)ccc34)CC2)n1 | 43.1%
42 | Cc1ccc(C)c2c1sc1nc(N3CCOCC3)c(C#N)c(=O)n12 | 18.5%
43 | COc1ccc2c(c1)CC[C@@H]1[C@@H]2CC[C@]2(C)c3c(cc(C#N)c4c3sc3ccccc34)C[C@@H]12 | 85.5%
44 | C=C1C(=O)O[C@H]2[C@H]1CC/C(COC(=O)NCc1ccc(Cn3c(=O)sn(-c4ccc(I)cc4)c3=O)cc1)=C\CC[C@@]1(C)O[C@@H]21 | 77.5%
45 | O=C(O)CC(C(=O)O)/C(=C\c1ccccc1)c1ccccc1 (configuration not stated) | 96.6%
46 | CCN(CC)CCOc1ccc(Nc2ncc3cc(-c4c(Cl)cccc4Cl)c(=O)n(CCOC)c3n2)cc1 | 60%
47 | O=C(c1ccc(Br)cc1)C(Br)C(c1ccc(Cl)cc1)C(c1ccccc1)[N+](=O)[O-] (configuration not stated) | 76.5%
48 | CN1CCOCCN(C)Cc2ccc3ccc(cc3c2)CN(C)CCOCCN(C)Cc2ccc3ccc(cc3c2)C1 | 55.5%
49 | COc1ccc(CN2C(=O)OC(C)(COC(C)=O)C2=O)cc1 (configuration not stated) | 101%
50 | CN(C)c1ccc(/C=N\NC(=O)c2ccc3nc(-c4ccc(Cl)cc4)[nH]c3c2)cc1 | 46.8%
51 | COCCn1cc(-c2csc(-c3c[nH]c4ccc(F)cc34)n2)c2cccnc21 | 22.5%
52 | C/C(Cc1ccc(Cl)cc1)=C(\c1ccc(OCCN2CCCCCC2)cc1)c1ccc(OC(=O)c2ccccc2)cc1 | 19.4%
